Assay results published in PubChem BioAssay (EPA / NIEHS).
Records with an inconclusive call do not appear. Active and inactive are the calls of the source. Rule for the calls: active = hit-call score of the fitted dose curve at least 0.9, where 1 is the maximum; inconclusive = response in the unintended direction; inactive = score below 0.9.

read-out: Cytochrome P450 2C19 (Homo sapiens) (UniProt P33261); test: CLD_CYP2C19_48hr: CellzDirect (CLD) Gene Expression Assay for xenobiotic metabolism (CYP2C19) at 48 hours (AID 2283700);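 note: fitted upward so actives raise CYP2C19 mRNA above the 0.2% DMSO vehicle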
Outline: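 Primary human hepatocytes (two donor preparations) dosed daily for two days, harvested at 48 h; CYP2C19 mRNA induction measured by qNPA chemiluminescence. Gain-of-signal fitted relative to 0.2% DMSO vehicle as baseline.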

Cytochrome P450 2C19 (Homo sapiens), sequence (P33261 whole entry, looked up): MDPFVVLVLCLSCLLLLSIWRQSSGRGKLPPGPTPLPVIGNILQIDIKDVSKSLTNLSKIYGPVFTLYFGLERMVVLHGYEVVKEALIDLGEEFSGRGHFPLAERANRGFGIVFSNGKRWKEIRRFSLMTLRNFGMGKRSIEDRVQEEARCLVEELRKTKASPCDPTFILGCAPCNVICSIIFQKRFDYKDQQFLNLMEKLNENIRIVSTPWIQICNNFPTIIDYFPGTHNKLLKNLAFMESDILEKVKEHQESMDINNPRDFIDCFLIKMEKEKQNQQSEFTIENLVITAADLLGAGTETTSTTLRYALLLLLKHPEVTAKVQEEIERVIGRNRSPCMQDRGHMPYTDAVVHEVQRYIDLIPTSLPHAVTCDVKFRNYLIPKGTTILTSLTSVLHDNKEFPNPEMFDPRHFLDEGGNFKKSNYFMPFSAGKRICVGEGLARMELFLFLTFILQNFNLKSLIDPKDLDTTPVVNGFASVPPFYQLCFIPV

**Q.** Which outcome does the source give for `Cc1ccn2nc(S(=O)(=O)Nc3c(F)cccc3F)nc2n1` here?
**A.** inactive

**Q.** How did the outcome turn out when `CCOP(=O)(OCC)Oc1cc(C)nc(C(C)C)n1` was run?
**A.** inactive

**Q.** With `CC(=NC#N)N(C)Cc1ccc(Cl)nc1` as the molecule, how does the outcome read?
**A.** inactive

**Q.** How did the outcome turn out when `COc1cc(OC)nc(Sc2cccc(Cl)c2C(=O)O)n1` was run?
**A.** inactive

**Q.** How did the outcome turn out when `C#CC(C)(C)NC(=O)c1cc(Cl)cc(Cl)c1` was run?
**A.** inactive

**Q.** `O=C(O)c1cc(Oc2ccc(C(F)(F)F)cc2Cl)ccc1[N+](=O)[O-]` was tested. Which outcome did it give?
**A.** inactive

**Q.** Which outcome does the source give for `CCCCOC(=O)c1ccccc1C(=O)O` here?
**A.** inactive

**Q.** How did the outcome turn out when `CN1COCN(Cc2cnc(Cl)s2)C1=N[N+](=O)[O-]` was run?
**A.** inactive

**Q.** Which outcome does the source give for `CCOP(=S)(OCC)SCCSCC` here?
**A.** inactive

**Q.** With `CCCCOC(=O)[C@@H](C)Oc1ccc(Oc2ccc(C#N)cc2F)cc1` as the molecule, how does the outcome read?
**A.** inactive

**Q.** For `CN(C)NC(=O)CCC(=O)O`, which outcome is on record?
**A.** inactive

**Q.** How did the outcome turn out when `CNC(=O)Oc1cccc2c1OC(C)(C)O2` was run?
**A.** inactive

**Q.** Which outcome does the source give for `C[N+]1(C)CCCCC1` here?
**A.** inactive

**Q.** For `CC(C)=CC1C(C(=O)OCN2C(=O)C3=C(CCCC3)C2=O)C1(C)C` (stereo not drawn), which outcome is on record?
**A.** inactive

**Q.** With `C=C(C)[C@H]1Cc2c(ccc3c2O[C@@H]2COc4cc(OC)c(OC)cc4[C@@H]2C3=O)O1` as the molecule, how does the outcome read?
**A.** inactive

**Q.** With `CCCOc1nn(C(=O)NS(=O)(=O)c2ccccc2C(=O)OC)c(=O)n1C` as the molecule, how does the outcome read?
**A.** inactive

**Q.** With `COP(=O)(OC)OC(Br)C(Cl)(Cl)Br` (stereo not drawn) as the molecule, how does the outcome read?
**A.** inactive

**Q.** For `CC(C1CC1)C(O)(Cn1cncn1)c1ccc(Cl)cc1` (stereo not drawn), which outcome is on record?
**A.** inactive

**Q.** With `CCOP(=S)(OCC)Oc1ccc2c(C)c(Cl)c(=O)oc2c1` as the molecule, how does the outcome read?
**A.** inactive

**Q.** With `CCOP(=O)(NC(C)C)Oc1ccc(SC)c(C)c1` (stereo not drawn) as the molecule, how does the outcome read?
**A.** inactive

**Q.** With `COP(=O)(NC(C)=O)SC` (stereo not drawn) as the molecule, how does the outcome read?
**A.** inactive

**Q.** For `Cc1nn(-c2cc(NS(C)(=O)=O)c(Cl)cc2Cl)c(=O)n1C(F)F`, which outcome is on record?
**A.** inactive

**Q.** With `COc1cccc(C(=O)NN(C(=O)c2cc(C)cc(C)c2)C(C)(C)C)c1C` as the molecule, how does the outcome read?
**A.** inactive
